From PubChem BioAssay
IMPase Li inh: qHTS Assay for Identifying the Cell-Membrane Permeable IMPase Inhibitors: Potentiation with Lithium. CHO-M1 cells, IP1 TR-FRET (IP-One), carbachol + lithium. Potency, µM (titrated, usually from 59.4 µM), hits mostly inhibitors. actives 0.35% (n = 210,000);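 note: IP1 builds up when IMPase is blocked and the TR-FRET signal falls; nearly all actives have a fitted effect of over 50% in size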
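CHO-M1, 2000 cells/well, 16–30 h culture; cpd + low Li+, 30 min 37C; lysis with d2-IP1/Eu-anti-IP1 Ab, 10 min RT; TR-FRET 665/620 ratio and 620 channel; AC50 via Hill.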
Epigenetic reg: Quantitative High-Throughput Screen for Regulators of Epigenetic Control | murine LDR cells, GFP reporter derepression, 30 h | Potency, µM (doses to about 53.9 µM), usual class: activators | actives 0.2% (n = 280,000); note: nearly all actives have a fitted effect of over 60% in size
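Derepression of a silenced CMV-GFP reporter in murine LDR cells is scored by enumerating GFP-positive cells with a laser-scanning microplate cytometer after 30 hours of treatment at 37 C.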
JMJD2E inh: qHTS Assay for Inhibitors of Human Jumonji Domain Containing 2E (JMJD2E). Potency, µM (series often up to 57.1 µM), usual class: inhibitors. JMJD2E catalytic domain, FDH-coupled NADH fluorescence (FDH is formaldehyde dehydrogenase). AID 2147, 2009. actives 1.6% (n = 230,000); active = well fitted inhibition curve with a large enough effect, not every such curve was filed as active; inconclusive = small, poorly fitted or top-dose-only effect, or another doubt; inactive = no such curve, though single readings can be large or run the other way; note: nearly all actives have a fitted effect of over 50% in size
Target sequence (B2RXH2 1-337 limits assumed): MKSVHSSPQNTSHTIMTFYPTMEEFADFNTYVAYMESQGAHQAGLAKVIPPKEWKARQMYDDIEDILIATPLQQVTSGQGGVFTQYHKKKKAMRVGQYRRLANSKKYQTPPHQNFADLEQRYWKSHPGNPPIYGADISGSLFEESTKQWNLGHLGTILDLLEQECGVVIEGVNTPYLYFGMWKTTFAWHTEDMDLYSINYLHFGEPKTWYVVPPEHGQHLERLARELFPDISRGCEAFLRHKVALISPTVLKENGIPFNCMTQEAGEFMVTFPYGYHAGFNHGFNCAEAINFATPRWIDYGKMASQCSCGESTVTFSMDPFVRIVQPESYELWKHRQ
KAT2A inh: qHTS Assay for Inhibitors of GCN5L2. GCN5L2 HAT assay, ThioGlo1 CoA-SH fluorescence. Potency, µM (doses to about 58.9 µM), usual class: inhibitors. actives 0.21% (n = 390,000)
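Enzyme at 20nM final was mixed with library compounds for 15 min at room temperature. Peptide H3(1-25) at 75uM, acetyl-CoA at 70uM and ThioGlo1 at 50uM were then added. Plates were read immediately and after 20 min (Ex340nm/Em540nm).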
Sfp PPTase inh: qHTS Assay for Inhibitors of Bacillus subtilis Sfp phosphopantetheinyl transferase (PPTase) | 4'-phosphopantetheinyl transferase ffp (Bacillus subtilis), Q9F4F7 | Biochemical Sfp PPTase activity, qHTS | Potency, µM, usual class: inhibitors | actives 3.5% (n = 310,000) | AID 1490, 2009;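 note: the enzyme is Sfp with the accession as filed and its product quenches rhodamine fluorescence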
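Buffer: 50 mM Hepes-Na pH 7.6, 10 mM MgCl2, 0.01% Nonidet P-40, 0.01% BSA. Enzyme 15 nM, pre-exposed to compound 15 min; substrates then added and fluorescence change tracked over 30 min.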
NPSR antag: qHTS Assay for Antagonists of the Neuropeptide S Receptor: cAMP Signal Transduction; AID 1461, 2008; Potency, µM (series often up to 38.3 µM), actives largely listed as inhibitors; actives 1% (n = 220,000); CHO-NPSR cells, cAMP TR-FRET, antagonist mode; Q6W5P4; note: nearly all actives have a fitted effect of over 50% in size
Hits are given with their value; - = inactive; ? = inconclusive; . = no result given; ! = not confirmed by another sample; [ ] = remark or other dose. In the library only some 3.6% were active in any assay of this set; here they are far more common. Unless noted, calls come from the whole dose curve; as a rule, active = well fitted curve in the direction sought with a large enough effect; inconclusive = small, poorly fitted or top-dose-only effect, or another doubt; inactive = no such curve, though single readings can be large; an effect the other way counts as inactive or inconclusive.

SMILES	IMPase Li inh	Epigenetic reg	JMJD2E inh	KAT2A inh	Sfp PPTase inh	NPSR antag
O=C(Nc1ccc(-c2csc(Nc3cccc(C(F)(F)F)c3)n2)cc1)c1cc([N+](=O)[O-])cc(C(F)(F)F)c1	.	-	-	-	-	10µM
COCCCNC(=S)Nc1ccc(C)cc1	.	-	-	-	-	-
Cc1cccc(Cn2c(C)c(CNC3CCCCCC3)c(C(=O)O)c2C)c1	.	-	.	-	.	.
CN1CCN(C(=S)NC(=O)c2cccc([N+](=O)[O-])c2)CC1	.	.	.	-	32µM	.
O=C(Oc1ccc(Cl)c2cccnc12)c1ccco1	-	?	-	-	-	4µM
Cc1c(C)c2cc(Cl)c(O)c(CN3CCCC(C)C3)c2oc1=O (stereo unspecified)	?	-	?	?	-	-
CCCOc1ccc(/C(O)=C2/C(=O)C(=O)N(CCCOC)C2c2cccnc2)cc1 (stereo unspecified)	10µM	-	-	-	-	-
S=c1[nH]nc(-c2cccc(Br)c2)o1	10µM	-	?	-	-	-
COc1cc([C@@H]2c3cc4c(cc3[C@@H](OC3OC5COC(C)OC5C(O)C3O)[C@H]3COC(=O)[C@H]23)OCO4)cc(OC)c1O (stereo partly specified)	-	-	.	-	-	.
Nc1nnc(CC(=O)N/N=C/c2cc([N+](=O)[O-])cc(Br)c2O)s1	-	-	11µM	-	-	-
NC(=O)c1c(-c2cccs2)csc1N	-	-	?	-	40µM	-
Cc1ccc(Cn2ncc(Cl)c(Cl)c2=O)cc1	-	-	-	-	-	-
COc1cccc(/C=N/NC(=O)CNC(=O)c2cccs2)c1O	.	-	8.9µM	-	-	-
Cc1ccc(Nc2nc(C)cs2)cc1	-	-	-	-	22µM	-
O=C1N=c2ccccc2=C1c1sc(Nc2ccc(O)cc2)nc1O	-	-	-	?	56µM	-
COc1cc(-c2ccc(-[n+]3nc(-c4ccccc4)nn3-c3ccc([N+](=O)[O-])cc3)c(OC)c2)ccc1-[n+]1nc(-c2ccccc2)nn1-c1ccc([N+](=O)[O-])cc1	.	.	.	-	-	.
Cc1nc(N2CCOCC2)c2nc(-c3ccccc3)n(CC(C)(C)CN(C)C)c2n1	-	-	?	.	-	.
Cc1nc(NC(=O)c2ccc([N+](=O)[O-])cc2Cl)sc1C(=O)N(C)C	-	-	?	-	39.8µM	-
Cc1ccc(CN2CCN(c3ccccn3)CC2)s1	-	-	?	-[0.501 µM]	56.2µM	-
N[C@@H](Cc1cccnn1)C(=O)O	-	.	.	.	.	.
COc1nc(-c2ccccc2)ccc1-c1noc(-c2ccc(F)cc2)n1	8.9µM	-	-	-	-	-
Cc1ccc(CCC(=O)Nc2nccs2)o1	-	-	-	-	79µM	-
COC(=O)C(C)Sc1ncnc2c1nnn2-c1ccc(F)cc1 (stereo unspecified)	-	?	-	-	-	-
COc1ccc(C2C(C(=O)c3ccc(C)o3)=C(O)C(=O)N2c2cc(C)on2)cc1OC (stereo unspecified)	10µM	-	-	-	-	-
c1cncc(-c2cc(-c3cc(-c4cccnc4)n[nH]3)[nH]n2)c1	-	.	.	.	.	.
SMILES	IMPase Li inh	Epigenetic reg	JMJD2E inh	KAT2A inh	Sfp PPTase inh	NPSR antag
Cc1cccc(Cn2c(Cc3ccccc3)nc3ccccc32)c1	-	-	-	-	56µM	?
COc1ccc(/C=N/NC(=S)Nc2c(C)n(C)n(-c3ccccc3)c2=O)cc1OC	.	-	-	-	45µM	-
Cc1oc(-c2ccc(Cl)cc2)cc1-c1nn2c(-c3ccoc3C)nnc2s1	-	-	-	-	10µM	-
CC(C)(C)C(=O)NC(=S)Nc1ccc(Cc2ccncc2)cc1	.	.	.	-	-	.
C[C@H]1O[C@@H](n2cnc3c(N)ncnc32)C[C@@H]1OP(=O)(O)OP(=O)(O)OP(=O)(O)O	.	.	.	-	-	.
COc1ccc(CNC(=O)C23CN(Cc4ccccc4)CC2C(c2ccc([N+](=O)[O-])cc2)=NO3)cc1 (stereo unspecified)	-	-	-	-	?	-
Cc1nc(N/N=C/c2ccccn2)sc1C	-	-	13µM	-	-	4µM
COc1ccccc1CNC(=O)C(NS(=O)(=O)c1cccs1)C(C)C (stereo unspecified)	.	-	.	-	.	.
C/C=C/c1cc(CN2CCN(c3ccc(OC)cc3)CC2)c(O)c(OC)c1	-	-	-	-	-	-
CCN1CCN(C(c2cccc(OC)c2)c2sc3nc(C)nn3c2O)CC1 (stereo unspecified)	-	-	-	-	-	-
O=C(Cn1c(=O)c2ccccc2n2nncc12)Nc1cccc(F)c1	.	-	.	-	.	.
CC1(C)CCN2CCC(C)(C)c3c(O)ccc1c32	.	.	.	-	20µM	.
C#CCN1C(=O)C(O)(CC(=O)/C=C/c2ccco2)c2ccccc21 (stereo unspecified)	-	-	-	-	35.5µM	-
CC1(C)OC(=O)C(=Cc2ccc(-c3ccc(S(N)(=O)=O)cc3)o2)C(=O)O1	-	-	?	?	56.2µM	?
Cc1ccc(CCC(=O)Nc2ccc(S(N)(=O)=O)cc2)o1	-	-	?	-	5µM	-
CC(C)CCOc1ccc(N)cc1	.	.	.	-	-	.
O=C(CCN1C(=O)/C(=C\c2ccco2)SC1=S)Nc1ccc(C(=O)O)c(O)c1	.	.	.	?	44.7µM	.
COCCn1c(=NC(=O)c2ccc(S(=O)(=O)N3CCc4ccccc4C3)cc2)sc2cc(S(N)(=O)=O)ccc21	-	-	3.98µM	-	-	-
Oc1ccc([C@@H]2CNCCc3c2cc(O)c(O)c3Cl)cc1	-	-	11µM	.	56µM	.
Fc1ccccc1/C=N/N1CCN(Cc2ccccc2Cl)CC1	.	.	.	-	?	.
CCCc1sc(N/N=C/c2ccccn2)nc1-c1ccc(F)cc1	-	-	-	-	-	10µM
O=S(=O)(Nc1cccc(-c2ccc(N3CCOCC3)nn2)c1)c1ccc(F)c(C(F)(F)F)c1	.	-	.	-	.	.
CCN(CC)c1ccc(/C=N/NC(=S)NC)c(O)c1	-	-	?	-	-	-
CCN(CC)c1ccc(/C=C2\SC(=O)N(C(C)C)C2=O)o1	.	7.1µM	-	-	7.1µM	?
CCCCCCn1c2c(c(=N)c3c1CCC3)CCC2	-	-	-	-	-	-
